Laboratory results published in PubChem BioAssay AID2108 (National Center for Advancing Translational Sciences (NCATS), 2009).
Inconclusive results are not listed. Activity calls are given as the source filed them. The call rests on the fitted dose curve; in most records, active means well fitted curve in the direction sought with a large enough effect; inconclusive means small, poorly fitted or top-dose-only effect, or effect the other way, or another doubt; inactive means no such curve, though single readings can be large or run the other way.

The compounds below were run against Alpha-galactosidase A (Homo sapiens) (UniProt P06280) (assay: Confirmation of Inhibitors of Human alpha-Galactosidase Using Spleen Homogenate). Details: alpha-galactosidase enzyme activity; series mostly up to 56.2 µM.
Chain of Alpha-galactosidase A (Homo sapiens) (P06280 32-429 limits assumed): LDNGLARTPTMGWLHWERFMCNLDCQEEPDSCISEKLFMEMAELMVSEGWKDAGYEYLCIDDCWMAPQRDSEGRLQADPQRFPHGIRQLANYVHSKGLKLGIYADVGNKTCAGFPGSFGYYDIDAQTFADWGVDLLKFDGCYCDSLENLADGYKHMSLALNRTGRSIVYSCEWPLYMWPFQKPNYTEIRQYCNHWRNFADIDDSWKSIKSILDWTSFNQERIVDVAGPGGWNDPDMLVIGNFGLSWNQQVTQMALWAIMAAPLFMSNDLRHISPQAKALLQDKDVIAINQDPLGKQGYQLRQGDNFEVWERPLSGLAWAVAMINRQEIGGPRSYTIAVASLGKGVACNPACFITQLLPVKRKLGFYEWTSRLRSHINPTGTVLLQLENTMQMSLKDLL
Procedure, shortened: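 AC50 values come from Hill-equation fits of normalised 4-methylumbelliferone fluorescence (365/440 nm, read after NaOH/glycine stop). Enzyme source: spleen homogenate; substrate 1 mM final; pH 5.0 citrate buffer; 40 min at 37C; compound titration 0.5 nM–58 uM.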

outcome, inactive:
COc1ccc(C2=NNC(c3cc(Cl)cc4c3OCOC4)C2)c(O)c1 (configuration not stated), NC(=S)NN=C1c2cc(S(=O)(=O)N3CCOCC3)ccc2-c2ccc(S(=O)(=O)N3CCOCC3)cc21, CCc1ccc(-c2nc(-c3cc4ccc(OC(C)=O)cc4oc3=O)sc2C)cc1, CC1(C)CC(=O)c2cc(C(=O)NC3CCSC3=O)c(=O)n(-c3ccccc3)c2C1 (configuration not stated), OCC(CO)NC1C[C@](O)(CO)[C@@H](O)[C@H](O)[C@H]1O (some centres not stated), Cc1ccc(C2NC(=O)c3c(sc4c3CCN(C)C4)N2)s1 (configuration not stated), COc1cc(C2c3cc4c(cc3C(OC3OC5COC(C)O[C@@H]5C(O)C3O)C3COC(=O)C23)OCO4)cc(OC)c1O (some centres not stated), Clc1ccc(Nc2ncnc3ccc(Br)cc23)cc1, COc1ccc(/C=C/c2nnc(NC(C)=O)s2)cc1, CCN(CC)S(=O)(=O)c1ccc2c(c1)-c1cc(S(=O)(=O)N(CC)CC)ccc1C2=NNC(N)=S, Clc1ccc(-c2ccnc(Oc3cc(Cl)ccc3Cl)n2)cc1, CC(=O)c1ccc(N2CCN(S(=O)(=O)c3ccc4c(c3)CC(=O)N4)CC2)cc1, Oc1ccccc1C1CC(c2cccs2)=NC(c2ccc(Cl)cc2)N1 (configuration not stated), O=S(=O)(c1cccc(Br)c1)N1CCOCC1, CC/C(=N\NC(=O)c1c(C)nc2ccccn12)c1ccc(Cl)cc1, O=C(NN=C1c2ccccc2-c2ccccc21)c1cccc(S(=O)(=O)N2CCOCC2)c1, CCOc1c(Cl)cc(CNc2ccc3[nH]c(=O)[nH]c3c2)cc1OC, OC[C@H]1NC[C@@H](O)[C@@H](O)[C@@H]1O, N#Cc1c(Cl)cccc1N1CCC(C(N)=O)CC1, Cc1ccc(-c2cc(C(=O)N/N=C/c3c(C)nn(-c4ccccc4)c3C)n[nH]2)s1, CC(C)(C)OC(=O)NCCCC[C@H](NC(=O)c1nc[nH]c1C(=O)NCc1ccccc1)C(=O)OC(C)(C)C, O=C1NC[C@@H](Cc2cccc3ccccc23)N(CCc2cc(C(F)(F)F)cc(C(F)(F)F)c2)C1=O, O=C(NC1=NCCS1)C1Cc2ccccc2CN1C(=O)c1ccccc1 (configuration not stated), CCn1c2ccccc2c2nnc(NN)nc21, Cc1sc(-c2cc3ccccc3oc2=O)nc1-c1ccc(Cl)cc1, CC(=O)c1ccc(S(=O)(=O)N2CCOCC2)cc1, COC(=O)c1ccc(C(=O)OC)c(NC(=S)N2CCOCC2)c1, O=C(CSc1ccccc1)Nc1nnc(/C=C/c2ccccc2)s1, O=C(COC(=O)c1ccccc1Br)NCCc1ccc(F)cc1, CC(N=C(NC#N)Nc1ccncc1)C(C)(C)C (configuration not stated), Nc1nc(C2CC2)c(Sc2sc(N)nc2C2CC2)s1, Cc1ccc(N/N=C2\CCS(=O)(=O)c3sccc32)cc1, C=CCSc1nc(-c2ccc3c(c2)OCO3)cc(C(F)(F)F)c1C#N, O=S(=O)(c1ccccc1)N1CCN(S(=O)(=O)c2ccccc2)CC1, CCOc1cc(CNc2ccc(O)cc2)cc(Cl)c1OCc1ccccc1, CC(=O)N1CCN(c2ccc(NCc3ccc(C)cc3)cc2)CC1, CCc1sc(-c2cc3cc(Cl)ccc3oc2=O)nc1-c1ccccc1
